# Sampled rows, rich in hits. Any-hit rate of the full collection: about 7.5%.
# VACV Venus inh: qHTS for Stage-Specific Inhibitors of Vaccinia Orthopoxvirus: Venus Reporter Primary qHTS | Vaccinia virus Venus reporter expression, fluorescence | Potency, µM (top dose mostly 36.5 µM), inactives show at the highest dose activity change, negative = inhibition, most hits filed as inhibitors | 0.46% of 330,000 active; calls by dose curve; tested in A549 cells; note: potency is the fitted concentration of half-maximal effect; nearly all actives have a fitted effect of over 30% in size
# VACV mCherry inh: qHTS for Stage-Specific Inhibitors of Vaccinia Orthopoxvirus: mCherry Reporter Primary qHTS; 0.63% of 310,000 active; Vaccinia virus mCherry reporter infection, fluorescence; Potency, µM (series often up to 36.5 µM), inactives show at the highest dose activity change, negative = inhibition, most hits filed as inhibitors; calls by dose curve; tested in A549 cells; note: potency is the fitted concentration of half-maximal effect; nearly all actives have a fitted effect of over 35% in size
# HCV inhibitor: qHTS Assay for Inhibitors of Hepatitis C Virus (HCV). Huh7.5.1 HCVcc-Cre infection, luciferase reporter, 44 h. Potency, µM (top dose mostly 41.8 µM), without a hit: at the top dose activity change, negative = inhibition, hits mostly inhibitors. 3.4% of 340,000 active; note: potency is the fitted concentration of half-maximal effect
#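 HCVcc-Cre virus at an moi near 0.5 was added right after compound to cells cultured 4 h from seeding (1,000 cells/well). Luciferase activity was determined 44 h later, 15 min after substrate addition at RT.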
# HCMV inh: qHTS Assay for inhibitors of the human cytomegalovirus (HCMV); HFF cells, HCMV-luciferase reporter, 72 h; stronger effect = lower value; activity change, negative = inhibition, % at 57.5 µM; 4.5% of 410,000 active; AID 1259415, 2018; in the data active = activity change below about -60%; inconclusive = no clear call, values can overlap the other calls; inactive = above about -39%
#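 Steps: HFFs plated, 16 h 37C; compounds added; HCMV-luciferase added to MOI 1 PFU/cell; 72 h 37C; OneGlo reagent, 5 min room temperature; luminescence read, normalized to controls.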
# FBPA Giardia inh: qHTS Assay for Inhibitors of Fructose-1,6-bisphosphate Aldolase from Giardia Lamblia. A8B2U2. purified Giardia FBPA. Potency, µM (titrated, usually from 59.6 µM), for the others: at the highest dose activity, negative = inhibition, most hits filed as inhibitors. 0.71% of 290,000 active; note: potency is the fitted concentration of half-maximal effect; nearly all actives have a fitted effect of over 55% in size
# Target sequence (A8B2U2 whole entry, looked up): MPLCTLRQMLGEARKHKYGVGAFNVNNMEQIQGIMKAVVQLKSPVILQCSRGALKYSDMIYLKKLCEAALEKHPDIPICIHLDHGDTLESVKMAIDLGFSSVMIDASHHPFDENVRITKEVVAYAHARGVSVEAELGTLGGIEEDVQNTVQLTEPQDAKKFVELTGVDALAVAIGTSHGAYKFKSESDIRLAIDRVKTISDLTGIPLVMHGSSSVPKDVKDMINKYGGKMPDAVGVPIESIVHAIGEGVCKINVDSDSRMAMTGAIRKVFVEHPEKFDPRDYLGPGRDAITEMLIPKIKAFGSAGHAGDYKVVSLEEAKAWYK
#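 Giardia FBPA (40 nM reagent) was preincubated 10 min at RT with compound (up to 57.5 uM final), then substrate plus GAPDH/TPI/NAD/arsenate coupling system with diaphorase/resazurin was added; resorufin fluorescence (525/598 nm) was read after 20 min.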
# FMDV inh: High Throughput Screening for Foot and Mouth Disease Virus Antivirals; FMDV antiviral cell-based qHTS; Potency, µM (titrated, usually from 57.9 µM), without a hit: top-dose activity change, negative = inhibition, hits mostly inhibitors; 1.2% of 410,000 active; AID 1159524, 2015; calls by dose curve; tested in HEK293T cells; note: read-out not given here; potency is the fitted concentration of half-maximal effect; nearly all actives have a fitted effect of over 45% in size
# Starred values were filed as active, the others as inactive; i = inactive; ? = inconclusive; / = no result shown; [ ] = dose if it differs, or a comment. Unless noted, calls come from the whole dose curve; as a rule, active = well fitted curve in the direction sought with a large enough effect; inconclusive = small, poorly fitted or top-dose-only effect, or another doubt; inactive = no such curve, though single readings can be large; an effect the other way counts as inactive or inconclusive. % is set by controls: 0 for no effect and ±100 for the full control effect.
SMILES,VACV Venus inh,VACV mCherry inh,HCV inhibitor,HCMV inh,FBPA Giardia inh,FMDV inh
Fc1ccc(CNC(=S)Nc2cccc(Cl)c2)cc1,-22%,-25%,?,?,3%,4%
CCOC(=O)c1cc(S(=O)(=O)N2CCN(c3cccc(OC)c3)CC2)[nH]n1,-7%,-15%,/,-10,/,-8%
C/C(=N\NC(=O)c1ccc(Cl)cc1)c1ccccn1,?,?,3.2µM*,-101*,-7%,?
Cc1ccc(NC(=O)c2oc3ccccc3c2NC(=O)C23CC4CC(CC(C4)C2)C3)cc1,-16%,-14%,/,-11,/,6%
COC(=O)c1cccc(C(=O)NCc2nc(-c3ccccc3NC(C)=O)oc2C)c1,8%,-7%,/,/,/,14%
COc1ccc([C@H]2CC(=O)C=C(c3cc(C)ccc3OC)C2)cc1,-22%,-8%,7.9µM*,-1,/,-8%
CCN(CC)CCNC(=O)c1sc2nc(C)cc(C)c2c1-n1cccc1,0%,-2%,/,7,/,0%
CC1C/C(=N/N=C2/NC(=O)CS2)CC(C)(C)C1 (stereo not given),-1%,/,-6%,-12,7%,-19%
Clc1cccc(Cl)c1CON/C=N/c1ncnc2sccc12,?,/,11µM*,?,-3%,?
CN(CCCC(=O)Nc1ccc(OC(F)F)cc1)S(=O)(=O)c1ccc(F)cc1,-13%,-20%,11µM*,-31,3%,?
Cc1cc(S(=O)(=O)N(Cc2ccc(C(C)C)cc2)CC2CCCO2)ccc1-n1cnnn1 (stereo not given),?,-20%,?,-77*,-3%,/
C[n+]1cccc2cccc([O-])c21,/,/,16%,-22,0.45µM*,-3%
Cn1c(NC(=O)c2ccccc2Br)cc(=O)n(C)c1=O,1%,i,-14%,?,5%,-4%
Cc1ccc(CCNC(=O)C(C)n2nc(C)c3c(C)n(-c4ccc(C)cc4)nc3c2=O)cc1 (stereo not given),-28%,?,/,-62*,/,11µM*
CCc1ccc(-n2c(C)nnc2SCc2nc(-c3ccc(OC)cc3)no2)cc1,8%,-4%,/,-14,/,?
CCCCOc1cccc(NC(=O)c2cccc(C(=O)Nc3cccc(OCCCC)c3)c2)c1,-1%[7.34 µM],6%[7.34 µM],/,-30,/,-15%
O=C(Nc1ccccc1C(=O)Nc1nnc(C(F)(F)F)s1)c1ccccc1,?,?,-87%,-99*,-25%,?
O=C(CSc1ncnc2ccccc12)Nc1ccc2c(c1)OCCO2,-25%,-21%,?,-6,-2%,-17%
CC(=O)NC1CCC(=O)C=C1c1ccccc1 (stereo not given),-7%,i,11%,-33,/,-12%
CC(=O)NC(c1ccccc1)c1cc(Cl)c2cccnc2c1O (stereo not given),?,?,10µM*,-95*,23%,-16%
CCC(=C(c1ccc(OC)cc1)c1ccc(OC)cc1)c1cn(CC(O)CN2CCN(C)CC2)c2ccccc12 (stereo not given),?,?,11µM*,-22,-8%,-21%
O=C(NCCC1CCCCN1S(=O)(=O)c1ccc(Cl)cc1)C(=O)NCc1cccnc1 (stereo not given),-25%,-28%,6%,-31,/,-6%
CCCCCCC[n+]1ccc(/C=C/c2c(C)[nH]c3ccccc23)cc1,256%,28µM*,/,/,/,/
CCOc1ccc(NC(=O)Cn2cc(C(=O)C3CC3)c3ccccc32)cc1,9%,-9%,4%,-15,3%,-11%
C=CCOc1ccc(CNC(C)(C)C)cc1OC,-7%,-20%[1.46 µM],-1%,-1,3%,-8%
SMILES,VACV Venus inh,VACV mCherry inh,HCV inhibitor,HCMV inh,FBPA Giardia inh,FMDV inh
CC(=O)Nc1cccc(NC(=O)CSc2ncc(-c3ccc(Cl)cc3)n2Cc2ccco2)c1,?,?,10µM*,-35,0%,14µM*
CCOC(=O)[C@]12Cc3c(cc(OC)c(OC)c3OC)[C@H]1N(C)C(=O)c1cc(OC)ccc12,-28%,-23%,/,-101*,/,10µM*
CC(=O)CCc1oc2ccc([N+](=O)[O-])cc2c1-c1ccc(C)o1,-1%,-9%,-8%,-37,-5%,-5%
CCCc1nnc(SCC(=O)N2CCOCC2)n1CC1CCCO1 (stereo not given),-8%,i,21%,-68*,2%,-5%
COc1ccc(/C=C/C(=O)c2ccc3c(c2)OCCO3)cc1[N+](=O)[O-],/,/,32µM*,178,2%,?
CCOc1cc(NC(=S)NCC2CCCO2)c(OCC)cc1NC(=O)c1cccc(C)c1 (stereo not given),/,/,?,-30,-9%,3.2µM*
CCCSc1ncc(Cl)c(C(=O)Nc2ccc(S(=O)(=O)N(C)c3ccccc3)cc2)n1,-13%,-18%,/,-35,/,1%
COc1ccccc1C(O)(c1ccccc1)c1ccccc1OC,-3%,-12%,-23%,12,/,-1%
N#C/C(=C\c1ccc(OCc2ccc(Br)cc2)cc1)C(=O)Nc1cccc(C(=O)O)c1,9%,1%,9%,13,8%,3%
O=C(Nc1ccc(S(=O)(=O)NCC2CCCO2)cc1)c1ccc(Cl)cc1[N+](=O)[O-] (stereo not given),-13%,?,25µM*,1,-5%,25%
CC(C)c1ccc(/C=C2\C(=O)N(CCN3CCOCC3)C(=S)N2C)cc1,0%,i,10µM*,-66*,-12%,?
O=C(N/N=C\c1cn(-c2ccccc2)nc1-c1ccccc1)c1ccc2c(c1)OCO2,-35%,/,13µM*,-13,0%,-10%
CCCC[C@@H]1CC2=C(C(=O)OC(C)(C)O2)[C@@H](c2ccc(F)cc2)O1,-2%,7%,/,-10,/,-15%
NC(=O)CSC1=N/C(=C\c2ccco2)C(=O)N1c1ccc(OC(F)F)cc1,/,/,-23%,0,-8%,?
Cc1ccc(NC(=O)CN2CCN(CCN=CC3=C(O)CC(C)(C)CC3=O)CC2)cc1,-2%,/,22%,15,8%,-5%
CCCc1c(C(=O)NNc2cc(C(F)(F)F)ccc2Cl)cnn1-c1ccccc1,-11%,-19%,?,-66*,-6%,-12%
CCN(CC(=O)Nc1ccccc1-c1ccccc1)Cc1nc2ccccc2c(=O)[nH]1,-7%,i,?,7,-12%,-7%
Cc1cc(S(=O)(=O)N(Cc2ccc(F)cc2)CC2CCCO2)ccc1-n1cnnn1 (stereo not given),-16%,-20%,2%,-3,4%,/
Cc1ccc(C(CC(=O)Nc2ccc(C)cc2C)N2Cc3ccccc3C2=O)cc1 (stereo not given),-11%,-14%,/,2,/,59%
O=C1c2cc([N+](=O)[O-])cc3cc([N+](=O)[O-])cc(c23)C(=O)N1c1ccccn1,24%,44%,?,-14,-22%,13µM*
COc1ccc(/C=C/C(=O)N2CCC(c3nc4ccccc4o3)CC2)cc1OC,-11%,-2%,/,-33,/,-19%
CCOC(=O)c1c(C)nc2sc(C(N)=O)c(N)c2c1-c1ccccc1,?,/,-21%,-62*,5%,-20%
COc1cccc2cc(C(=O)Nc3ccc(CC(=O)O)cc3)c(=O)oc12,12%,5%,/,-72*,/,?
